BJeLR lethal – BJeLR cell viability loss. BJeLR (HRASV12) viability, CellTiter-Glo ATP luminescence, 48 h. inhibition, % (no concentration beside the values). 300,000 tested, 0.17% active. AID 1554; in the data active = inhibition above about 50%
MazEF act – MazEF (E. coli) toxin RNase activation; P0AE70; FAM/BHQ RNA-DNA oligo cleavage fluorescence, 5 h; activation, % at 20 µM; 350,000 tested, 0.32% active; AID 504720; in the data active = activation above about 50%
Target sequence (P0AE70 whole entry, looked up): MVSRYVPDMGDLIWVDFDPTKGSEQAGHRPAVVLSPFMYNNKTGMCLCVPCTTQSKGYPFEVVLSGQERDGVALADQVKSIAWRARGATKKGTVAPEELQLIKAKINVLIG
PrPC surface inh – reduces human prion protein on the cell surface | P04156 | inhibition, % at 13.8 µM | AID 720596 | cell surface PrPC, TR-FRET read-out | 370,000 tested, 0.43% active; in the data active = inhibition above about 24%; also: 0% = median of the test wells and 100% = reference compound wells
PrP 5UTR inh – suppresses PrP 5' UTR mRNA reporter expression; cell-based PrP 5' UTR mRNA reporter, plate reader; inhibition, % (test concentration not listed); 340,000 tested, 0.35% active; AID 488862; in the data active = inhibition above about 52%; also: 0 = median of the neutral control wells
The depositor's hits bear a star; / = no result shown; + = active, no number. The list is not random: actives were taken first. Their share in the collection is about 1.1%.

SMILES	BJeLR lethal	MazEF act	PrPC surface inh	PrP 5UTR inh
CC(=O)N1CCC2(CC1)C(C#N)=C(N)OC1=C2C(=O)CC(C)(C)C1	-14.5	-5.5	-3.8	-5.3
Oc1ccc2ccccc2c1/C=N/Nc1nnc(-c2ncc[nH]2)c2ccccc12	28.1	64.7*	-2.8	32.4
COc1ccc2cc(CNCCOCCOCCNCc3ccc4cc(OC)ccc4c3)ccc2c1	/	38.1	32.1*	-0.3
CCN(CC)c1ccc(/C=N/NC(=O)c2ccc3nc[nH]c3c2)c(O)c1	52.8*	8.9	/	11.4
C/C(CCC(C)C)=N\NS(=O)(=O)c1ccc(C)c([N+](=O)[O-])c1	1.8	81.7*	4.6	-4.9
C[C@@H]1CCCCO[C@@H](CN(C)C(=O)NC2CCCCC2)[C@@H](C)CN([C@H](C)CO)C(=O)c2cc(N(C)C)ccc2O1	/	/	-2.4	/
C=C1C(=O)c2sccc2C(c2ccc(OC)c(OC)c2)C1COC(C)=O (stereo not drawn)	/	-33.5	96.3*	4.7
CCOc1ccc(-n2nc3c(Cl)nnc(C)c3c2C)cc1	12.3	-6.9	-0.3	-10.6
CC1CCC(=NNS(=O)(=O)c2ccc([N+](=O)[O-])cc2)CC1 (stereo not drawn)	/	110.2*	-14.6	-4.0
Oc1ccc2ccccc2c1-c1sc(Nc2ccccc2)n[n+]1-c1ccc(F)cc1	14.7	+	-6.3	-27.4
CC(C)C(=O)Nc1cccc(C(=O)Nc2ccc(S(=O)(=O)N3CCOCC3)cc2)c1	-26.0	160.4*	-1.8	-6.4
COC(=O)[C@]12C[C@H](CC(=O)NCCCN3CCCC3=O)C(=O)N(Cc3ccccc3)C1=C[C@H](C1CCCC1)O[C@@H]2C	/	/	7.4	/
c1ccc2nc(N3CCCC3)c(N3CCCC3)nc2c1	28.7	-1.2	-4.4	-5.8
CC1=CN2C(=N)/C(=C/c3ccc([N+](=O)[O-])o3)C(=O)N=C2S1	17.1	116.1*	0.9	-17.2
COC(=O)[C@]12C[C@H](CC(=O)NCCC(C)C)C(=O)N(Cc3ccccc3)C1=C[C@H](C(C)C)O[C@@H]2C1CC1	/	/	0.4	/
COc1cccc(/C=N/Nc2ccc(S(=O)(=O)O)cc2)c1O	4.8	-3.5	-0.8	-20.9
COc1ccc(F)cc1CN1CCN(C(=O)CCC(=O)Nc2nnc(CC(C)C)s2)CC1	61.5*	-1.5	-1.5	-12.9
O=S(=O)(N[C@H]1CCCC[C@@H]1N1CCOCC1)c1ccc(Cl)cc1	/	/	4.1	/
C#CCN1c2ccccc2Sc2cccnc21	1.6	71.1*	-19.8	-18.1
N#Cc1ccc(S(=O)(=O)N2CCCc3nc(-c4ccc(Br)cc4)ccc32)cc1	/	/	5.8	/
N#CC1=C(N)SC(N)=C(C#N)C1c1cccc(O)c1	7.0	-297.3	27.2*	-25.9
CC(C)(C)c1ccc(C(=O)C2CCCN(C(=O)C3CCOCC3)C2)cc1 (stereo not drawn)	-9.4	72.7*	7.3	3.8
COc1ccc(COC(=O)c2cc([N+](=O)[O-])ccc2N2CCOCC2)cc1F	55.1*	3.6	-1.3	1.7
O=S(=O)(c1cccc2cccnc12)N1CCC(c2cn3ccccc3n2)CC1	/	/	-6.2	/
Cc1cc(NCCCn2ccnc2)n2nc(C)c(-c3ccccc3)c2n1	8.1	-1.3	-4.3	-17.9
SMILES	BJeLR lethal	MazEF act	PrPC surface inh	PrP 5UTR inh
N#CC(C(=O)CCN1C(=O)C2CC=CCC2C1=O)c1nc2ccccc2[nH]1 (stereo not drawn)	2.3	-1.6	3.5	-14.2
Cc1ccccc1-c1ccc2c(c1)[C@@H]1C[C@H](N(C)CC3CCCCC3)[C@H]([C@H](C)O)CN1CC2	/	/	0.0	/
CC1CN(c2ccccc2)c2nc3c(c(=O)[nH]c(=O)n3C)n2C1 (stereo not drawn)	0.9	-0.1	2.7	-12.4
CCN(CC)c1ccc(/C=N/NC(=O)c2cccc(S(=O)(=O)Nc3ccccc3OC)c2)c(O)c1	59.8*	-61.2	20.7	51.5
CCN1CCN(c2nc3c(c(=O)[nH]c(=O)n3C)n2CCCSc2ncccn2)CC1	17.7	53.8*	2.7	-12.3
N#CC(c1c(Cl)cccc1N1CCCCC1)N1CCCCC1 (stereo not drawn)	/	/	3.7	/
CN1C2=N[C@H](c3ccccc3)CC(=O)N2/C(=C\c2ccccc2)C1Cc1ccccc1 (stereo partly drawn)	/	/	2.3	/
O=C(NCCCc1ccccc1)OC1CC2CC1[C@H]1CCCCN1[C@H]2Cc1ccccc1 (stereo partly drawn)	/	/	-1.1	/
CC1(C)CC(=O)C2=C(C1)OC(N)=C(C#N)C21CCN(Cc2ccccc2)CC1	-17.5	50.3*	-7.2	-34.0
COc1cc2c(cc1OC)/C(=C/C(=O)c1ccc([N+](=O)[O-])c(C)c1)NCC2	11.8	74.0*	4.6	-3.0
CC(C)c1[nH]nc2c1C(c1ccccc1)N(Cc1ccccc1)C2=O (stereo not drawn)	/	/	-6.1	/
O=C(CSC1=NCCS1)Nc1ccc2ccccc2c1	11.2	-2.0	3.1	-26.9
Cc1cc(OCC(=O)NCc2ccc(S(N)(=O)=O)cc2)c2c3c(c(=O)oc2c1)CCC3	1.9	71.9*	-10.4	-19.9
COC(=O)C[C@]1(C(=O)OC)CN(C#N)N(c2ccc(Cl)cc2)C12c1ccccc1-c1ccccc12	66.9*	5.5	74.9*	-0.9
COc1ccc(/C=N/Nc2nnc(-c3ncc[nH]3)c3ccccc23)cc1	-8.6	-1.8	/	-47.4
CCN(CC)Cc1c(O)ccc2c1O/C(=C\C=C\c1ccccc1)C2=O	92.6*	-451.2	-22.6	-27.0
Cc1ccc[n+](-c2nc([O-])sc2C=O)c1	/	69.0*	-18.1	-33.4
NS(=O)(=O)c1ccc(NC(=O)CSc2ncccn2)cc1	7.3	-6.7	4.8	-16.3
COC(=O)c1ccc2nc(NC(=O)C(C)(C)C)sc2c1	4.2	6.3	-0.2	35.4
Cc1ccc(C(=O)OCC(=O)c2cc(C)n(CC3CCCO3)c2C)cc1 (stereo not drawn)	-11.7	-1.4	1.4	-28.8
C[C@H](CO)N1C[C@H](C)[C@@H](CN(C)C(=O)CCC(F)(F)F)OCc2cn(nn2)CCCC1=O	/	/	1.4	/
COC(=O)c1ccc2nc(Nc3nc4ccc(F)cc4s3)sc2c1	-9.9	4.4	-1.8	81.1*
Cc1ccc(N=Nc2c(O)[nH]c3ccc(F)cc23)cc1	5.2	474.0*	3.9	-81.7
CCOC(=O)CNC(=O)CSc1nc(Cc2cccs2)nc2ccccc12	-2.7	0.3	-3.3	-12.5
COc1ccc(N2C(=O)c3[nH]nc(-c4ccccc4)c3C2c2cccc(C(F)(F)F)c2)cc1 (stereo not drawn)	/	/	4.3	/
SMILES	BJeLR lethal	MazEF act	PrPC surface inh	PrP 5UTR inh
O=C(NCc1ccccc1)c1c(Cl)nc(Cl)c(Cl)c1Cl	69.7*	0.3	-2.3	-5.4
CCCC(=O)Nc1ccc(C(=O)N/N=C/c2ccc([N+](=O)[O-])o2)cc1	121.7*	0.3	-23.9	21.6
C[C@H](CO)N1C[C@H](C)[C@@H](CN(C)S(C)(=O)=O)OCc2cn(nn2)CCCC1=O	/	/	2.5	/
CC(=O)Nc1nc(COc2ccccc2)cs1	21.6	1.7	11.0	-57.2
COCCn1c(C)cc(C(=O)COC(=O)c2cccnc2SC)c1C	/	8.3	6.2	8.4
COc1cc(/C=N/NC(=O)c2cccnc2)ccc1OC(=O)c1ccc2c(c1)OCO2	-2.7	72.2*	1.1	-23.8
COC1CC(C)C(OC)c2cc(O)cc(c2O)NC(=O)C(C)=CC=CC(C)C(OC(N)=O)C(C)=CC(C)C1OC (stereo not drawn)	/	3.4	1.4	30.4

Compound activity as filed in PubChem BioAssay.
